For 92 compounds, inhibition results are on record in PubChem BioAssay AID449762 (Southern Research Specialized Biocontainment Screening …, 2010).

Structures are written as SMILES. Values joined by “and” are separate entries in the source; they are usually repeats but may differ in a detail not shown here. Equal values may be shown once. Screen size: about 330,000 compounds; about 1,900 (0.58%) were called active. About 4% were inconclusive and are not listed. The list is a sample of the results. Results with a measured potency or affinity are listed apart. A number with no mark means an inactive call. Rule as the data show it: inconclusive = inhibition above about 70% without an active follow-up result; inactive = below that.

Usually inhibition stands for the change of the read-out against control, counted positive when it falls.

A short description of the experiment: M. tuberculosis growth inhibition, HTS (AID 449762).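 Also: bacterial growth assessed after seven days of incubation.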 The conditions noted are these: M. tuberculosis H37Rv growth inhibition, 7H9 media; at 25 µM; active compounds read high.
Regarding `COc1ccc(C2=CSC3=NCCN23)cc1`, the inhibition is 4.38%.
Regarding `CCC(=NCc1cccnc1)c1c(O)n(Cc2ccccc2)c(=O)[nH]c1=O`, the inhibition is -0.2%.
As for `COc1ccc(NC(=O)Cn2c(=O)n(-c3ccccc3)c(=O)c3oc4ccccc4c32)c(OC)c1`, the inhibition is -0.2%.
On to `CC1(C)CC(=O)CC(=Nc2ccc(C(=O)O)cc2)C1`, for which the inhibition was 2.32%.
Turning to `COc1ccc(OC)c(C(c2nnnn2Cc2ccccc2)N2CCN(C)CC2)c1` (configuration not stated), the inhibition is 5.62%.
Regarding `O=[N+]([O-])c1cc(/C=N/N2CCCCC2)ccc1Cl`, the inhibition was 1.34%.
As to `Cc1ccc(CN2CCN(/N=C\c3cccc([N+](=O)[O-])c3)CC2)cc1`, the inhibition is 55.9%.
With `Nc1c2c(nc3ccn(-c4ccccc4)c(=O)c13)CCCCC2`, the inhibition is 3.82%.
As for `Nc1c2c(nc3ccccc13)CCC2`, the inhibition is -1.89%.
Next, `CCNC(=O)c1nc[nH]c1C(=O)NCC`: -0.32%.
Take `COc1ccc2c(c1OC)C(=O)N1c3ccccc3COC21` (configuration not stated): the inhibition is -4.65%.
`CC1CC(C)CN(C(=O)c2cc3c(=O)n4ccccc4nc3s2)C1` (configuration not stated): the inhibition is 9.39%.
Next, `COc1cccc(CNS(=O)(=O)c2cccc(S(=O)(=O)N3CCOCC3)c2)c1`: 5.34%; `COc1ccccc1C1CC(c2ccc(Cl)cc2Cl)Nc2nc(N)nn21` (configuration not stated): -6.06%; `O=C(COc1ccccc1)NNC(=O)c1cc2ccccc2oc1=O`: -4.55%.
For the compound `O=C(COc1ccc(F)cc1)NNC(=O)c1cc2ccccc2oc1=O`, the inhibition is -1.43%.
Regarding `CCOc1cc(N2CCOCC2)c(OCC)cc1NC(=O)c1ccc(OC)c(S(=O)(=O)N2CCOCC2)c1`, the inhibition was -2.5%.
Consider `Cc1c(NS(=O)(=O)c2cccc(C(=O)NCc3ccc(Cl)cc3)c2)c(=O)n(-c2ccccc2)n1C`, for which the inhibition is -7.86%.
For the compound `CCOC(=O)c1csc(-c2ccc(OC)c(OC)c2)n1`, the inhibition was 6.33%.
Next, `CCOC(=O)c1csc(N)n1`: -3.93%; `O=C(Nc1cccc(Cl)c1)NC1CC2CCC(C1)N2Cc1cccs1` (configuration not stated): -7%; `CCOc1ccc(-c2c[n+]3c(n2-c2ccccc2)CCCCC3)cc1`: -9.73%.
As to `CCOc1ccc(-n2c(-c3ccccc3)c[n+]3c2CCCCC3)cc1`, the inhibition was -7.91%.
Consider `Cc1nc(NC(=O)COC(=O)C2CC2C)c(Cl)cc1Cl` (configuration not stated), for which the inhibition was -3.52%.
For `Cc1ccccc1Nc1nc(N)nc(COC(=O)c2ccco2)n1`, the inhibition was 10.5%.
As for `Cc1ccccc1Nc1nc(N)nc(COC(=O)c2ccccc2)n1`, the inhibition was -4.25%.
Turning to `CC1CN(c2ccc([N+](=O)[O-])c(NCCOc3ccccc3)c2)CC(C)N1` (configuration not stated), the inhibition is 18.3%.
`CC1CN(c2ccc([N+](=O)[O-])c(NCCOc3ccccc3)c2)CCN1` (configuration not stated): the inhibition is 22.7%.
Next, `O=C(NCc1ccc2c(c1)OCO2)c1c(F)c(F)c(F)c(F)c1F`: 4.75%; `Cc1csc2nc(O)c(C(=O)NCCC3=CCCCC3)c(=O)n12`: 49.8%.
In the case of `O=C(NCCC1=CCCCC1)c1c(O)nc2ccccn2c1=O`, the inhibition was -7.18%.
`Cc1csc2nc(O)c(C(=O)NCc3ccc4c(c3)OCO4)c(=O)n12`: the inhibition was 28.7%.
Take `Cc1ccc(C)c(C(=O)n2cnnc2N)c1`: the inhibition is -9.61%.
For `NC(=O)C1c2ccccc2Oc2ccccc21`, the inhibition is -5.49%.
Turning to `Cc1cc(C)nc(N2CCCC(C(=O)NC(C)C)C2)n1` (configuration not stated), the inhibition is 0.18%.
Regarding `O=C(Nc1cc(Cl)ccc1Cl)c1ccco1`, the inhibition is -6.05%.
Take `O=C(NC(NC(=S)Nc1cc(Cl)ccc1Cl)C(Cl)(Cl)Cl)c1ccco1` (configuration not stated): the inhibition is 11.3%.
Take `C[C@H](CO)N1C[C@H](C)[C@@H](CN(C)S(=O)(=O)c2cccs2)Oc2ccc(NC(=O)Nc3ccccc3)cc2C1=O`: the inhibition was -4.72%.
For the compound `COc1ccc(NC(=O)Nc2ccc3c(c2)C(=O)N([C@H](C)CO)C[C@H](C)[C@@H](CN(C)S(=O)(=O)c2cccs2)O3)cc1`, the inhibition is 2.72%.
In the case of `CCCc1nc2nc(C)c(NS(=O)(=O)c3ccc(Cl)cc3)c(=O)n2[nH]1`, the inhibition was -4.54%.
On to `CC(C)=NNc1nc2c(c(=O)n(C)c(=O)n2C)n1CCc1ccccc1`, for which the inhibition was -14.4%.
As for `Cc1ccc(/C=C/S(=O)(=O)NCC(=O)OCC(=O)Nc2ccc(C(N)=O)cc2)cc1`, the inhibition was -3.63%.
Consider `Cc1ccc(/C=C/S(=O)(=O)NCC(=O)OCC(=O)NCc2ccccc2)cc1`, for which the inhibition was 6.29%.
With `O=C(NC1CCSc2ccccc21)c1cc([N+](=O)[O-])ccc1N1CCOCC1` (configuration not stated) the figure was -4.07%; with `Nc1n[nH]c(N)c1N=Nc1ccc(Cl)cc1`, 0.26%; with `Nc1nc(N)c(N=Nc2ccc(Cl)cc2)c(=O)[nH]1`, 3.75%.
For the compound `COc1cccc(NC(=O)CSc2ccc3nnc(-c4cccnc4)n3n2)c1`, the inhibition is 6.73%.
On to `O=C(CN(Cc1ccc(F)cc1)C(=O)CNS(=O)(=O)c1ccc(Cl)cc1)NCC1CCCO1` (configuration not stated), for which the inhibition is -7.08%.
Next, `CCC(=O)N1N=C(c2cccs2)CC1c1ccc(C)cc1` (configuration not stated): -0.72%.
For the compound `CCN1CCN(CC(=O)N2N=C(c3cccs3)CC2c2ccc(C)cc2)C(=O)C1=O` (configuration not stated), the inhibition is 12.5%.
As to `COc1ccccc1NC(=O)CCc1nnc2ccc(N3CCC4(CC3)OCCO4)nn12`, the inhibition was -1.86%.
In the case of `CN1C(=O)CSc2ccc(NC(=O)N3CCOCC3)cc21`, the inhibition was 8.66%.
Consider `CCC(=O)Oc1c(S(=O)(=O)c2ccc(C)cc2)c(C)nn1C(C)(C)C`, for which the inhibition is 11.5%.
With `CCOc1ccc(Cc2nnc(SCC(=O)Nc3ccc(OC)cc3)n(N)c2=O)cc1` the figure was 0.84%.
`COc1ccc(Cc2nnc(SCC(=O)Nc3ccccc3C)n(N)c2=O)cc1`: the inhibition is -1.95%.
Take `N#Cc1c(N)n[nH]c1CCCN`: the inhibition was 0.78%.
Consider `Nc1c2ccccc2nc2ccccc12`, for which the inhibition is -8.85% and 58.8%.
`O=C(O)c1cc(Cl)nc2ccccc12`: the inhibition was 2.9%.
Next, `CCCCOc1ccc(OCCNC(=O)C2CCCN2C(=O)Nc2ccccc2)cc1` (configuration not stated): 8.66%; `COc1cc(C(=S)N2CCOCC2)cc(OC)c1OC(=O)c1ccc(C)cc1`: 8.19%; `CCCc1nc2ccccc2c(C(=O)O)c1CC`: 2.61%.
Turning to `COc1cc2c(cc1OC)C1(Nc3c-2c(C)nn3-c2ccccc2)C(=O)Nc2ccccc21` (configuration not stated), the inhibition is 9.01%.
Next, `COc1cc2c(cc1OC)C1(NCC2)C(=O)Nc2ccccc21` (configuration not stated): 4.39%; `COC(=O)c1sc(-c2ccccc2)cc1NC(=O)c1cc(OC)cc(OC)c1`: 6.45%; `Cc1cccc(C)c1-n1c(C)nn(Cc2ccc([N+](=O)[O-])cc2)c1=O`: -15.4%.
Next, `C(=N\Nc1ccccn1)/c1ccc2c(c1)OCCO2`: -4.47%.
As to `C(=N\Nc1nc2ccccc2[nH]1)/c1ccc2c(c1)OCCO2`, the inhibition was 12.1%.
In the case of `O=C(NN1C(=O)NC2(CCCCC2)C1=O)c1ccc(-c2ccc([N+](=O)[O-])cc2)o1`, the inhibition is 4.8%.
With `CCOC(=O)C1CCCN(S(=O)(=O)c2cccc3cccnc23)C1` (configuration not stated) the figure was -4.82%.
As to `O=C1N(CCCCN2C(=O)C3(OCCO3)c3ccccc32)c2ccccc2C12OCCO2`, the inhibition is -3.23%.
Next, `O=C1N(CCCN2C(=O)C3(OCCO3)c3ccccc32)c2ccccc2C12OCCO2`: -3.19%; `O=C1O[C@@H]([C@H](O)CO)C(O)=C1O`: -0.84%.
For `Cn1c(C(=O)NCc2ccc3c(c2)OCO3)cc2sccc21`, the inhibition was 9.66%.
Take `CN1OC(c2ccccc2)=C(CO)C1c1ccccc1` (configuration not stated): the inhibition is -1.69%.
Consider `COc1ccc(-c2c(-c3ccc(OC)c(C)c3O)n[nH]c2C)cc1`, for which the inhibition was 10.4%.
As to `O=C(NCc1ccc(Cl)cc1)c1ccc(CSc2nc3ccncc3[nH]2)cc1`, the inhibition is 5.93%.
For the compound `O=C(c1ccc(CSc2nc3ccncc3[nH]2)cc1)N1CCN(c2cccc(Cl)c2)CC1`, the inhibition was 60.3%.
Next, `O=C(c1ccco1)N1CCCC(c2nc3c(nnn3Cc3cccc(Cl)c3)c(=O)[nH]2)C1` (configuration not stated): -2.33%; `CCOC(=O)c1ccc(Nc2ccc([N+](=O)[O-])cn2)cc1`: -5.22%; `C#CCCC(=O)c1ccccc1/C=[N+](\[O-])c1ccccc1`: -2.08%.
Take `COc1cccc(-c2n[nH]c(=S)n2Cc2ccco2)c1`: the inhibition was 8.56%.
On to `COCc1c(C(=O)N/N=C(/C)c2cccs2)nnn1-c1nonc1N`, for which the inhibition was -8.26%.
Next, `CCOc1ccc(NC(=O)CCC(=O)Nc2cc(OC)c(NC(=O)c3ccco3)cc2OC)cc1`: 20.8%; `CCN1C(=O)[C@H]2[C@@H](c3ccc(-c4ccccc4)cc3)N[C@@](C)(C(=O)OC)[C@H]2C1=O`: 1.42%; `COc1cc(CCC(C)=O)ccc1OC(=O)c1c(F)cccc1Cl`: 3.02%.
With `COc1ccc(NC(=O)COc2ccc(/C=C/c3cc[n+](C)cc3)cc2OC)cc1`, the inhibition was -3.55%.
As for `COc1cc(/C=C/c2cc[n+](C)cc2)ccc1OCC(=O)Nc1ccccc1`, the inhibition is -0.02%.
With `CCCCCCc1nc(C(N)=O)c2[nH]c(=O)n(-c3ccc(OC)cc3OC)c2n1` the figure was 7.81%.
Next, `Cc1cc(C)c(CN2CCC(n3nccc3NC(=O)C3CCOC3)CC2)cc1C` (configuration not stated): -0.02%.
On to `OC1(c2cccc(C(F)(F)F)c2)CCN(Cc2nnnn2CCc2ccccc2)CC1`, for which the inhibition was 1.32%.
Consider `Cc1ccc(N2Cc3ccccc3C2=N)cc1[N+](=O)[O-]`, for which the inhibition was 2.11%.
With `COc1cc(NS(=O)(=O)c2ccc(OC)c(C)c2C)c(OC)cc1Cl`, the inhibition is -6.31%.
